According to PubChem BioAssay (Tox21):
Records with an inconclusive call do not appear. Entries that show only a call come without a potency. Active and inactive are the calls of the source. Calls come from the whole dose curve; as a rule, active = well fitted activation curve with a large enough effect; inconclusive = small, poorly fitted or top-dose-only effect; inactive = flat fitted curve, though single readings scatter.

assay: qHTS assay to identify small molecule phospholipidosis (PLD) inducers (AID 1259344); conditions: HepG2 phospholipidosis, LipidTOX Red imaging, 24 h; series mostly up to 38.3 µM
From the text: National Center for Advancing Translational Sciences [NCATS]
Drug-induced Phospholipidosis (PLD) caused by cationic amphiphilic drugs is characterized by the appearance of unicentric or multicentric-lamellar bodies when viewed under electron microscope. Electron microscopy is the gold standard method for PLD detection, however, this method is time-consuming and labor intensive, making it unsuitable for evaluating a large set of compounds. A cell-based phospholipidosis assay has been developed using the LipidTox reagent in HepG2 cells and miniaturized into a 1536-well plate format. Drug induced phospholipid accumulation is stained with the LipidTox dyes in red color which then is determined using an automated high content screening system.
HepG2 cells are dispensed at 900 cells/3 uL/well into Collagen I-coated 1536-well black-wall/clear-bottom assay plates (Greiner Bio-One, Monroe, NC) using the Multidrop Combi 8 channel dispenser (Thermo Fisher, Waltham, MA, USA). The assay plates are incubated at 37 C for 4 hours to allow the cell attachment. 3 uL of 1:500 LipidTOX Red dye is added using the dispenser, and then 23 nL compounds are added via a Wako Pintool station (Wako Automation, San Diego, CA). Amiodarone, a known PLD inducer, was used as a positive control and DMSO was used as a negative control. The assay plates were then incubated at 37 C for 24 hours.
For fixations, 4 uL of 8% paraformaldehyde fixative solution containing 10 ug/mL Hoechst 33342 in Dulbecco's phosphate-buffered saline (DPBS) is added using a Kalypsys washer/dispenser (Kalypsys, San Diego, CA, USA). After incubation at room temperature for 30 min, the assay plates are washed once with DPBS using a Kalypsys washer/dispenser. The assay plates are then sealed and stored at 4 C before imaging. The fluorescence intensities (595 nm excitation, 615 nm emission for LipidTOX; 352 nm excitation, 461 nm emission for Hoechst 33342) are measured using an ImageXpress Micro Widefield High Content Screening System (Molecular Devices, Sunnyvale, CA, USA) with a 20x Plan Fluor objective. Images are acquired for one site in each well and analyzed with the MetaXpress software (Molecular Devices) using the Transfluor module. Several algorithmic outputs, such as pit count per well, pit count per cell, pit integrated intensity per well, and pit integrated intensity per cell, are used for quantitative image analysis for PLD.
Potency is the fitted concentration of half-maximal effect.

Row | SMILES | Potency | PLD induction
1 | CCC1(CC)C(=O)C=CNC1=O | inactive | –
2 | COC(=O)[C@@H](N)CCCN/C(N)=N/[N+](=O)[O-] | inactive | –
3 | C[C@H](N)C(=O)c1ccccc1 | inactive | –
4 | N#CN | inactive | –
5 | NC(=O)CS(=O)C(c1ccccc1)c1ccccc1 (stereo not given) | inactive | –
6 | CC1N=C(N)OC1c1ccccc1 (stereo not given) | inactive | –
7 | CC(Cc1ccccc1)NCCn1cnc2c1c(=O)n(C)c(=O)n2C (stereo not given) | inactive | –
8 | CCC1(c2cccc(O)c2)CCCCN(C)C1 (stereo not given) | inactive | –
9 | C=CCN1CC[C@]23CCCC[C@H]2[C@H]1Cc1ccc(O)cc13 | inactive | –
10 | NC1(c2ccccc2)CCCCC1 | 8.91 µM (active) | –
11 | CNC(=O)NC(O)C(Cl)(Cl)Cl (stereo not given) | inactive | –
12 | O=c1[nH]oc2c1CCNC2 | inactive | –
13 | CC(C)(O)C(Cl)(Cl)Cl | inactive | –
14 | CCC(=O)OC1(c2ccccc2)CCN(C)CC1 | inactive | –
15 | CCCN1CCC[C@@H]2Cc3[nH]ncc3C[C@H]21 | inactive | –
16 | CC(C)(C)c1cc(O)ccc1O | inactive | –
17 | CCCCCCC(=O)CCCCCC/C=C/C[C@@H](O)[C@H](O)[C@@](N)(CO)C(=O)O | inactive | –
18 | CCC1(c2ccccc2)CCC(=O)NC1=O (stereo not given) | inactive | –
19 | CN1C(=O)COc2c(C(=O)NC3CN4CCC3CC4)cc(Cl)cc21 (stereo not given) | inactive | –
20 | CC(C)(C)NC[C@H](O)c1ccc(O)cc1Cl | inactive | –

Row | SMILES | Potency | PLD induction
21 | Cc1ccc(-c2nc3ccc(C)cn3c2CC(=O)N(C)C)cc1 | inactive | –
22 | ClC1=C(Cl)C2(Cl)C(CBr)CC1(Cl)C2(Cl)Cl (stereo not given) | inactive | –
23 | CCN[C@@H](C)Cc1ccccc1 | inactive | –
24 | CN(C)CCc1c[nH]c2cccc(OP(=O)(O)O)c12 | inactive | –
25 | C[C@@H](N)[C@@H](O)c1ccccc1 | inactive | –
26 | Cc1ccc(Cl)c(O)c1 | inactive | –
27 | CC(=O)OCC1=C(C(=O)O)N2C(=O)[C@@H](N)[C@H]2SC1 | inactive | –
28 | CCc1cc(OC)c(C[C@H](C)N)cc1OC | inactive | –
29 | Oc1ccc2c3c1O[C@H]1[C@@H](O)C=C[C@H]4[C@@H](C2)NCC[C@@]341 | inactive | –
30 | C=C(C)[C@H]1CN[C@H](C(=O)O)[C@H]1CC(=O)O | inactive | –
31 | Cc1ccc2c(c1)C1CN(C)CCC1N2 (stereo not given) | inactive | –
32 | CC1=C2[C@H]3OC(=O)[C@@H](C)[C@@H]3CC[C@@]2(C)C=CC1=O | inactive | –
33 | COc1cc(CC(C)N)cc(OC)c1OC (stereo not given) | inactive | –
34 | C=C1C[C@@H]2[C@H](CC[C@]3(C)C(=O)CC[C@@H]23)[C@@]2(C)C=CC(=O)C=C12 | inactive | –
35 | COc1cc(CCN)cc(OC)c1OC | inactive | –
36 | CCN(CCO)CCn1c(Cc2ccccc2)nc2c1c(=O)n(C)c(=O)n2C | – | -2.9% [at 7.66 µM] (inactive)
37 | CC[C@@H](CO)NC(=O)[C@@H]1C=C2c3cccc4c3c(cn4C)C[C@H]2N(C)C1 | inactive | –
38 | CC1NCCOC1c1ccccc1 (stereo not given) | inactive | –
39 | ClC(Cl)(Cl)Cl | inactive | –
40 | N[C@@H]1C[C@H]1c1ccccc1 | inactive | –
